Measurements reported in PubChem BioAssay AID588382 (National Center for Advancing Translational Sciences (NCATS), 2011).
In all, about 1,300 compounds went through this assay and about 150 (12%) were called active. Not shown: some 30% with an inconclusive outcome. The call rests on the fitted dose curve; in most records, active means well fitted cell-killing curve with a large enough effect; inconclusive means small, poorly fitted or top-dose-only effect, or effect the other way; inactive means flat fitted curve, though single readings scatter. For the sample, actives were picked, then their nearest neighbours and some compounds at random.

Experiment: qHTS of small molecules that selectively kill Giardia lamblia: Hit Validation in HepG2 cytotox;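 further: compound exposure lasted overnight at 37 deg C; nearly all actives have a fitted effect of over 55% in size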;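 on activity change, negative = cytotoxicity: viability measured as cellular ATP by ATPLite luminescence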
Conditions: cell viability; Potency: HepG2 cytotoxicity; series mostly up to 38.3 µM; activity change, negative = cytotoxicity: at the top concentration
In short: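 HepG2 cells seeded and incubated overnight at 37 deg C, then 23 nL compound added by pintool and incubated overnight at 37 deg C. Viability read as ATP luminescence with ATPLite after 15 min at room temperature.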
On the % scale 0 is the no-effect control and ±100 the full control effect; potency means the concentration at half of the fitted maximal effect.

| SMILES | activity change, negative = cytotoxicity | Potency |
| --- | --- | --- |
| O=C(Nc1ncc([N+](=O)[O-])s1)c1ccco1 | -8.55% (inactive) |  |
| COc1ccc(C)cc1NC(=O)c1cc(S(=O)(=O)N2CCCC2)cn1C | 7.45% (inactive) |  |
| CN(C(=O)CSc1nc2ccc([N+](=O)[O-])cc2s1)C1CCS(=O)(=O)C1 (stereo unspecified) | -1.9% (inactive) |  |
| Cc1cc(-c2ccc(C)c(S(=O)(=O)N3CCN(c4ccc([N+](=O)[O-])cc4)CC3)c2)on1 | -4.43% (inactive) |  |
| CCCCCCCC(=O)N/N=C/c1ccc([N+](=O)[O-])o1 | 16.1% (inactive) |  |
| CCOC(=O)C1=C(C)NC2=C(C(=O)c3ccccc32)C1c1ccc([N+](=O)[O-])o1 (stereo unspecified) | -1.83% (inactive) |  |
| Cc1nc(C)c(C(=O)Nc2ncc([N+](=O)[O-])s2)o1 | 11.4% (inactive) |  |
| CC(C)C(=O)NC(=S)Nc1ccc(S(=O)(=O)N2CCCC2)cc1 | 2.66% (inactive) |  |
| O=C(Cc1ccc(Cl)cc1)Nc1ncc([N+](=O)[O-])s1 | -20.5% (inactive) |  |
| O=C(Nc1ccc(S(=O)(=O)N2CCCC2)cc1)c1ccc([N+](=O)[O-])o1 |  | 2.93 µM (active) |
| Cc1ccc(S(=O)(=O)N2[C@@H](c3ccc(Cl)cc3)C(C(=O)O)=C[C@H]2CC2CCCC2)cc1 | 1.22% (inactive) |  |
| COc1ccc(CC(=O)Nc2ncc([N+](=O)[O-])s2)cc1OC | 7.05% (inactive) |  |
| CC(NC(=O)Cn1cc(Br)c([N+](=O)[O-])n1)c1ccccc1 (stereo unspecified) | 19% (inactive) |  |
| O=[N+]([O-])c1ncc(Br)cc1Nc1ccccc1 | 14.2% (inactive) |  |
| Cc1c(Br)c([N+](=O)[O-])nn1C(C)C(=O)Nc1ccc2c(c1)OCO2 (stereo unspecified) | -1.69% (inactive) |  |
| O=C(CNc1cccc([N+](=O)[O-])c1)N/N=C/c1ccc([N+](=O)[O-])o1 | 1.19% (inactive) |  |
| Cc1ccc(C(=O)Nc2ncc([N+](=O)[O-])s2)cc1 |  | 6.56 µM (active) |
| COc1ccc2c(c1)[n+](=O)c(C(C)=O)c(C)n2[O-] | 1.41% (inactive) |  |
| Cc1ccc(N=c2c([N+](=O)[O-])nn(-c3ccc4c(c3)OCCO4)n2O)cc1F | 2.9% (inactive) |  |
| Cc1cc(N2CCN(C)CC2)nc2ccc(NC(=S)N3CCN(c4cccc(Cl)c4)CC3)cc12 | -14.4% (inactive) |  |
| Cc1oc2cc(O)ccc2c(=O)c1Oc1ccccc1Br | 18.1% (inactive) |  |
| Cc1ccc(CN=c2c([N+](=O)[O-])nn(-c3ccc(Cl)cc3)n2O)cc1 | 3.22% (inactive) |  |
| COc1ccccc1NC(=O)COc1cccnc1[N+](=O)[O-] | 0.838% (inactive) |  |
| CCC(=O)N1CCN(c2ccc(NC(=O)c3ccc([N+](=O)[O-])o3)cc2)CC1 |  | 11.7 µM (active) |
| Cc1ccc(S(=O)(=O)N2[C@@H](c3ccc(F)cc3)C(C(=O)O)=CC[C@H]2c2cccc(C)c2)cc1 | 7.11% (inactive) |  |
| COc1cccc(CN=c2c([N+](=O)[O-])nn(-c3ccccc3C)n2O)c1 | 8.23% (inactive) |  |

| SMILES | activity change, negative = cytotoxicity | Potency |
| --- | --- | --- |
| Cc1ccc([C@@H]2CC=C(C(=O)O)CN2S(=O)(=O)c2ccc(C)cc2)cc1 | 21% (inactive) |  |
| O=[N+]([O-])c1nn(-c2ccc3c(c2)OCCO3)n(O)c1=NCCC1=CCCCC1 | 1.64% (inactive) |  |
| Nc1nc(Cl)nc2c1ncn2[C@H]1C[C@H](O)[C@@H](CO)O1 | -5.68% (inactive) |  |
| CC(C)CC(=O)NC(=S)NNC(=O)c1ccc([N+](=O)[O-])cc1 | -5.24% (inactive) |  |
| O=C(Nc1ccc(S(=O)(=O)N2CCOCC2)cc1)c1ccc([N+](=O)[O-])o1 |  | 13.1 µM (active) |
| Cc1cc(C)cc(N=c2c([N+](=O)[O-])nn(-c3ccc4c(c3)OCCO4)n2O)c1 | -0.929% (inactive) |  |
| O=C(Nc1ccccc1N1CCN(C(=O)c2ccccc2)CC1)c1ccc([N+](=O)[O-])o1 | -28.3% (inactive) |  |
| NS(=O)(=O)c1ccc(Nc2ncccc2[N+](=O)[O-])cc1 | 7.7% (inactive) |  |
| Cc1cc2ccccn2c1C(=O)c1ccc([N+](=O)[O-])cc1[N+](=O)[O-] | 12.4% (inactive) |  |
| Cc1ccc(-c2csc(NC(=O)c3ccc([N+](=O)[O-])o3)n2)cc1 |  | 11.7 µM (active) |
| O=C(Nc1cccc2ccccc12)C12CC3CC(C1)CC(n1cnc([N+](=O)[O-])n1)(C3)C2 | -8.67% (inactive) |  |
| O=C(Cc1ccccc1)Nc1nnc(-c2cccs2)s1 | -2.94% (inactive) |  |
| Cc1ccc(OCC(=O)Nc2cc(S(=O)(=O)N3CCOCC3)ccc2Cl)c([N+](=O)[O-])n1 | 2.02% (inactive) |  |
| Cc1cc(C)n(S(=O)(=O)c2ccccc2[N+](=O)[O-])n1 | -7.32% (inactive) |  |
| Cc1cc(N)ccc1N=Nc1c(C)n(C)n(-c2ccccc2)c1=O | -14.5% (inactive) |  |
| CCOC(=O)c1cc([N+](=O)[O-])sc1NC(=O)CC | 1.07% (inactive) |  |
| COc1ccc(NC(=O)c2ccco2)c(NC(=O)c2ccc([N+](=O)[O-])cc2)c1 | 2.61% (inactive) |  |
| Cc1ccc(CC(=O)Nc2ncc([N+](=O)[O-])s2)cc1 | 3.03% (inactive) |  |
| COc1cccc(NC(=O)COc2cccnc2[N+](=O)[O-])c1 | 5.3% (inactive) |  |
| CC1CCc2c(sc(NC(=O)Cn3cnc([N+](=O)[O-])n3)c2C(N)=O)C1 (stereo unspecified) | -5.73% (inactive) |  |
| O=[N+]([O-])c1ccc(/C=[N+](\[O-])CCO)o1 | 8.7% (inactive) |  |
| CN1C(=O)/C(=C/c2ccc(O)c([N+](=O)[O-])c2)NC1=S | 15.3% (inactive) |  |
| O=C(/C=C/c1cccc([N+](=O)[O-])c1)c1ccco1 | 17.7% (inactive) |  |
| O=[N+]([O-])c1ccc2c3n([n+]([O-])c2c1)CCN=C3c1ccc(Cl)cc1 | 16.8% (inactive) |  |
| O=[N+]([O-])c1nn(-c2ccc3c(c2)OCCO3)n(O)c1=NC1CCCCCC1 | 1.36% (inactive) |  |
| Cc1oc2cc([N+](=O)[O-])c(O)c([N+](=O)[O-])c2c1C(=O)c1ccc(Cl)cc1 | 26% (inactive) |  |

| SMILES | activity change, negative = cytotoxicity | Potency |
| --- | --- | --- |
| COc1ccc(-n2nc([N+](=O)[O-])c(=NCCCN3CCCC3=O)n2O)cc1 | 8.35% (inactive) |  |
| CCC(C)Nc1ccc(NC(C)CC)cc1 (stereo unspecified) |  | 0.165 µM (active) |
| O=C(COC(=O)c1ccccc1)Nc1ncc([N+](=O)[O-])s1 | 16.8% (inactive) |  |
| C/C(=N\NC(=O)COc1ccc(C)cc1Br)c1cc([N+](=O)[O-])cs1 | 1.76% (inactive) |  |
| CCOC(=O)c1ccc(NS(C)(=O)=O)cc1 | 10.8% (inactive) |  |
| CC12CN3CC(C)(CN(C1)C3c1ccc([N+](=O)[O-])o1)C2 (stereo unspecified) | 23.5% (inactive) |  |
| CC1CCCCC1NC(=O)COc1cccnc1[N+](=O)[O-] (stereo unspecified) | 1.19% (inactive) |  |
| CC(=O)NC(Cc1cccc(F)c1)C(=O)NC1CCN(c2ncccc2[N+](=O)[O-])CC1 (stereo unspecified) | 25.4% (inactive) |  |
| Clc1ccc(CSc2nc3ccncc3[nH]2)cc1 |  | 1.17 µM (active) |
| O=C(NCc1ccco1)NC(=O)c1csc([N+](=O)[O-])c1 | 10.6% (inactive) |  |
| CC(C)(C)n1nc(-c2ccc(Cl)cc2)c2c(N)ncnc21 | 5.62% (inactive) |  |
| CCOC(=O)N1CCN(C(=O)c2ccc(Cl)c(NC(=O)c3cccs3)c2)CC1 | 17.8% (inactive) |  |
| CCCSc1ccc2nc(NC(=O)OC)[nH]c2c1 | 4.95% (inactive) |  |
| CC/C=C1/N=C2C(=O)N(C)C(=O)N=C2N(C)N1 |  | 3.29 µM (active) |
| CC(=O)NC(Cc1cccc(C)c1)C(=O)NC1CCN(c2ncccc2[N+](=O)[O-])CC1 (stereo unspecified) | 1.07% (inactive) |  |
| COC(=O)c1ccccc1NC(=O)N1c2ccccc2Sc2ccccc21 | 5.99% (inactive) |  |
| COc1ccc(CNC(=O)COc2cccnc2[N+](=O)[O-])cc1 | 15.6% (inactive) |  |
| Cc1cc(=S)nc(-c2ccccn2)[nH]1 | 1.95% (inactive) |  |
| O=C(N/N=C\c1ccc([N+](=O)[O-])s1)c1cncc(Br)c1 |  | 7.36 µM (active) |
| O=[n+]1c2c(n([O-])c3cc(Cl)ccc31)CCCC2 | 5.34% (inactive) |  |
| CSC1SCC2C(=O)N(C)C(C(C)C)C(=O)OCC(NC(=O)c3cnc4ccccc4n3)C(=O)NC(C)C(=O)N(C)C1C(=O)N(C)C(C(C)C)C(=O)OCC(NC(=O)c1cnc3ccccc3n1)C(=O)NC(C)C(=O)N2C (stereo unspecified) |  | 0.0117 µM (active) |
| Cn1nc(N)c2c(-c3ccccc3)c(C#N)c(N)nc21 | 6.82% (inactive) |  |
| O=C(N/N=C/c1ccc([N+](=O)[O-])o1)c1ccc2c(c1)OCO2 |  | 4.65 µM (active) |
| COc1cccc(CSc2nc3ccncc3[nH]2)c1 |  | 4.65 µM (active) |
| COc1ccc(-c2ncn(CCC#N)c2[N+](=O)[O-])cc1 | 5.4% (inactive) |  |
| O=[N+]([O-])c1ccc(/C=N/Nc2nc(-c3ccccc3)c3cc(Br)ccc3n2)o1 | 11% (inactive) |  |

| SMILES | activity change, negative = cytotoxicity | Potency |
| --- | --- | --- |
| O=C1C(c2ccncc2)=C(O)c2ccccc21 |  | 5.85 µM (active) |
| O=[N+]([O-])/C(Cl)=C(/NCCO)C(Cl)=C(Cl)Cl | 18.1% (inactive) |  |
| O=S(=O)(Nc1cc(Sc2cccc3cccnc23)c(O)c2ccccc12)c1ccc(F)cc1 |  | 4.65 µM (active) |
| O=C1NC(=S)S/C1=C\C=C\c1ccc([N+](=O)[O-])o1 |  | 3.29 µM (active) |
| Cn1nc(-c2cccnc2)nc2c(=O)n(C)c(=O)nc1-2 |  | 3.69 µM (active) |
| O=c1c(-c2cccc([N+](=O)[O-])c2)[n+]([O-])c2ccccc2n1O | 15.3% (inactive) |  |
| Cc1ccc(S(=O)(=O)N2[C@@H](c3cccc(Cl)c3)C(C(=O)O)=CC[C@H]2c2cccc(C)c2)cc1 | 18.2% (inactive) |  |
| Clc1ccc2c(N/N=C/c3cccc(Br)c3)ccnc2c1 |  | 11.7 µM (active) |
| CC1CCN(c2ccc(-c3ccc(NC(=O)C(F)(F)F)cc3)nn2)CC1 |  | 4.14 µM (active) |
| CC(=O)N1CCc2c(sc(NC(=O)c3ccc([N+](=O)[O-])o3)c2C#N)C1 |  | 3.29 µM (active) |
| Cc1ccc([C@@H]2CC=C(C(=O)O)[C@H](c3ccc(Cl)cc3)N2S(=O)(=O)c2ccc(C)cc2)cc1 | 8.99% (inactive) |  |
| Cc1nnc(SCc2ccc([N+](=O)[O-])cc2)[nH]c1=O | 13.3% (inactive) |  |
| COC(=O)c1ccc(Nc2ccc3nonc3c2[N+](=O)[O-])cc1 | 12.5% (inactive) |  |
| COc1ccc2c3n([n+]([O-])c2c1)CCN=C3c1ccc(C)cc1 | 6.07% (inactive) |  |
| Nc1c(Cl)cc(C2=NCCn3c2c2ccccc2[n+]3[O-])cc1Cl | 0.209% (inactive) |  |
| CC(Oc1ccccc1)C(=O)Nc1nnc(S(=O)(=O)N2CCCCCC2)s1 (stereo unspecified) | 9.3% (inactive) |  |
| Cc1nc2c(o1)C(=O)c1ccccc1C2=Nc1ccccc1 |  | 4.65 µM (active) |
| Cc1ccc(S(=O)(=O)N2[C@@H](c3ccc(Cl)cc3)C(C(=O)O)=CC[C@H]2c2ccc(Cl)c(Cl)c2)cc1 | -5.73% (inactive) |  |
| Cc1cc(C)nc(N/N=C/c2ccc(Cl)cc2)n1 | 5.19% (inactive) |  |
| O=C(c1ccc([N+](=O)[O-])o1)N1CCN(Cc2ccccc2)CC1 | 0.896% (inactive) |  |
| C=C1C=C(C)n2ncc(C(=O)Nc3ccc(C)cn3)c2N1 | -8.35% (inactive) |  |
| O=C1NC(=O)/C(=C\c2ccc(Oc3ccc([N+](=O)[O-])cn3)cc2)S1 | -15.5% (inactive) |  |
| Cc1cc(C)cc(N=c2c([N+](=O)[O-])nn(-c3ccc(Cl)cc3)n2O)c1 | 14.2% (inactive) |  |
